# In the library only some 3.9% were active in any assay of this set; here they are far more common.
# HGIII-sPLA2 inh = Blocks human group III sPLA2 activity; inhibition, % at 12.2 µM; 370,000 compounds, 0.56% hits; QFRET BODIPY PC-A2 liposome hydrolysis, fluorescence;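 active = inhibition above mean plus 3 SD of compounds lying within the high and low control bounds, cut at about 19% in these data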;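 also: 0% = median of test compound wells and 100% = no enzyme DMSO wells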
# PLC-gamma1 inh = PLC-gamma1 (human) inhibition, primary screen; 370,000 compounds, 0.84% hits; inhibition, % at 12.2 µM; P19174; purified PLC-gamma1, fluorogenic substrate, fluorescence; AID 720700
# CR mimetic SO = yeast age-related superoxide inhibition as caloric restriction mimetic | S. cerevisiae aged cells, superoxide DHE fluorescence; active compounds read low | superoxide response (% of plate mean), % at 10 µM | 330,000 compounds, 0.18% hits | AID 2690;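 active = superoxide response under a set limit, about three screen SD below normal, cut at about 65% in these data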;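 also: yeast aged for seven days with compound at 30 °C before DHE staining; 100% = average MFI of all compound-treated wells on the plate with controls excluded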
# AHR activator = activators of human aryl hydrocarbon receptor | P35869 | AHR-responsive luciferase reporter cells, luminescence | activation, % at 5 µM | 320,000 compounds, 2.5% hits | AID 2796; in the data active = activation above about 47%;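 also: 0% = vehicle wells and 100% = reference agonist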
# HIF act = HIF pathway transcriptional activation | U2OS HRE-luciferase reporter, luminescence; normalized: DMSO 0%, desferrioxamine 100% | activation, % at 7.5 µM (by protocol) | 300,000 compounds, 0.32% hits;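 active = mean activation of at least 10% of the iron chelator positive control signal, with at least half of replicates also reaching 10%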
# PLCb3 inh = inhibitors of human phospholipase C beta3; Q01970; Purified PLC-beta3, fluorogenic substrate, fluorescence; inhibition, % at 12.2 µM; 370,000 compounds, 0.18% hits; AID 720704; in the data active = inhibition above about 11%;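 also: 0% = median of compound wells on plate and 100% = full blocker control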
# PLCg1 ctr = counter-screen for PLC-beta3 inhibitors: inhibitors of human PLC-gamma1 | shares compounds with PLC-gamma1 inh | purified PLC-gamma1, fluorogenic substrate, fluorescence | inhibition, % at 12.3 µM | 3,300 compounds, 3.1% hits | AID 743258
# PLCbeta3 conf = confirmation of human PLC-beta3 inhibitors | purified PLC-beta3, fluorogenic substrate fluorescence | 3,300 compounds, 1% hits | shares compounds with PLC-gamma1 inh | AID 743261 | inhibition, % at 12.3 µM; in the data active = inhibition above about 11%
# Active calls of the source: *; x = no result given. Rule as the data show it, unless noted: active = inhibition above about 9.5%; inactive = the rest.
SMILES,HGIII-sPLA2 inh,PLC-gamma1 inh,CR mimetic SO,AHR activator,HIF act,PLCb3 inh,PLCg1 ctr,PLCbeta3 conf
CCc1n[nH]c(=S)n1/N=C/c1cc(Br)c(O)c(OC)c1,5,4,92,5,-1,-3,x,x
Cc1ccccc1C(=O)NNC(=O)C(=O)N1CCCCC1,0,10*,104,7,x,3,-6,-3
Cc1c(Cl)cccc1NC(=S)NCCC(C)C,5,-1,90,1,-33,8,x,x
Cn1cc(/C=C2\SC(=O)N(c3ccc(O)cc3)C2=O)c2ccccc21,-28,-2,104,-9,1,-15,x,x
Cc1ccc(-n2nc3c(=O)n(CCCC(=O)NCc4ccccc4C)nc(C)c3c2C)cc1,0,14*,104,0,0,-2,-8,-3
Cc1ccc(C(=O)COC(=O)CN2C(=O)C3C4CC(C(Br)C4Br)C3C2=O)cc1 (stereo not given),-18,6,98,2,0,1,x,x
CCC(=O)Nc1ccc(C(=O)NNC(=O)COc2cc(C)ccc2C)cc1,-2,7,90,2,0,12*,-4,-5
O=C(NCc1cccs1)NC1CCCCC1,7,9.8*,109,9,2,8,-3,2
COC(=O)[C@H](CC(C)C)N1Cc2nnn(Cc3ccc(C)cc3)c2-c2cc(F)ccc2S1(=O)=O,-3,6,x,x,x,0,x,x
CCOC(=O)c1c(C)[nH]c(C(=O)CN2C(=O)NC3(CCCC3)C2=O)c1C,1,13*,107,13,2,8,-2,2
c1ccc(-c2csc(Nc3ncccn3)n2)cc1,13,-3,96,25,2,-1,x,x
CC(C)(C)C(=O)/C=c1\[nH]c(=O)/c(=C\c2ccc(F)cc2)s1,-6,-3,95,32,0,-4,x,x
Fc1ccc(-[n+]2nc(Nc3ccccc3)sc2-c2c(Cl)cccc2Cl)cc1,3,11*,104,37,0,15*,4,-18
COc1ccc(OCC(=O)NCCC2=CCCCC2)c([N+](=O)[O-])c1,-4,10*,92,7,-1,4,0,-6
Cc1nc2cc(NCc3ccc(Cl)cc3)ccc2n1C,9,-75,106,24,1,-95,x,x
CCOC(=O)n1c(=O)n(Cc2ccc(Cl)cc2Cl)c2ccccc21,10,10*,119,-8,0,4,-1,-3
Cc1ccc(CC2CC(=O)N(c3nc4ccccc4n3C)C2=O)cc1 (stereo not given),5,12*,102,6,0,7,-10,-3
c1ccc(-c2nnc(-c3ccncc3)o2)cc1,4,0,94,1,1,-1,x,x
CC(C)(C)N(NC(=O)Nc1cccc(F)c1)C(=O)c1ccccc1Cl,-1,8,x,x,x,10,x,x
CC(C)C[C@H](NC(=O)c1[nH]cnc1C(=O)N[C@H](C)c1ccccc1)C(=O)OCc1ccccc1,-10,9.6*,102,1,6,6,0,0
Cc1cc(C)nc(SCCn2c(N3CCCCC3)nc3c2c(=O)n(C)c(=O)n3C)n1,3,9.6*,102,12,1,8,-3,-1
COc1ccc(NS(=O)(=O)c2ccc(SC)cc2)cc1,-12,12*,122,2,0,0,8,1
Oc1c(N=NC(=S)Nc2ccccc2F)c2ccccc2n1Cc1ccc(F)cc1,7,10*,97,9,1,10,-2,-4
COC(=O)C1=C(C)N(Cc2ccc(C(F)(F)F)cc2)C(=NCc2ccc3c(c2)OCO3)NC1c1ccccc1C(F)(F)F (stereo not given),-6,4,x,x,x,6,x,x
Cc1ccc(NC(=O)Cc2c(F)cccc2Cl)cc1S(=O)(=O)N1CCOCC1,-3,1,105,0,x,5,x,x
SMILES,HGIII-sPLA2 inh,PLC-gamma1 inh,CR mimetic SO,AHR activator,HIF act,PLCb3 inh,PLCg1 ctr,PLCbeta3 conf
CC(C)C(=O)Nc1nc(-c2ccccc2)ns1,4,-2,106,42,3,-6,x,x
CCn1c(CNc2ccc(C)cc2)nnc1SCC(N)=O,12,9.7*,116,6,1,5,-3,0
CC(C)CN(CC(C)C)C(=O)CSc1nc2cccnc2n1C,5,-1,x,x,x,-3,x,x
NC(=S)N/N=C/c1ccc(-c2cc(Cl)cc(Cl)c2)o1,1,-27,120,17,0,-34,x,x
CN(CC(=O)Nc1ccc(F)c(F)c1F)C1CCCCC1,9,10*,98,1,0,2,-5,-4
Cc1ccc(-n2cc(CN3CCC(O)(c4ccccn4)CC3)c(-c3ccc(F)cc3)n2)cc1,3,9.8*,95,1,-1,0,-3,1
CS/C(=C\[N+](=O)[O-])Nc1ccc(Cl)cc1,-6,11*,91,25,0,2,-5,-4
Cc1cccc(N=C2NC(=O)/C(=C\c3cccs3)S2)c1,-26,-5,129,32,0,-2,x,x
CC(=O)N1CCOc2ccc(S(=O)(=O)N3CCC(C(=O)NCc4ccc(Cl)cc4)CC3)cc21,-3,2,x,x,x,4,x,x
COC(=O)c1cccc(OC[C@@H](O)CN2CCC(C(O)(c3ccccc3)c3ccccc3)CC2)c1,-20,11*,x,x,x,9,7,-4
CCOC(=O)c1nncc(-c2ccccc2)n1,1,4,122,-2,x,11*,-6,-2
CCC[C@H]1[C@@H](OC(=O)NC(CC)CC)CC[C@@]23CCCN2C(=O)CCC[C@@H]13,2,0,x,x,x,4,x,x
C=CCCC[C@H]1OC(=O)[C@H](C)NC(=O)[C@H](C(C)C)NC(=O)[C@@H]2CCCN2C(=O)[C@H](Cc2ccccc2)OC(=O)[C@@H](C(C)C)N(C)C(=O)[C@H](C(C)C)NC(=O)C1(C)C,-11,7,x,x,x,-4,x,x
CCNc1nc(OC)nc(N2CCC(Cc3ccccc3)CC2)n1,7,4,119,-2,0,11*,-4,-4
Cc1cc(-c2n[nH]c(=S)n2N=Cc2ccc(-c3ccccc3)cc2)n[nH]1,3,1,x,x,x,-1,x,x
O=C(NCc1cccnc1)c1ccc(NC(=O)c2ccc([N+](=O)[O-])cc2)cc1,2,13*,118,-4,-1,-1,-2,-1
O=C(Nc1cccc(OC(F)(F)F)c1)C1Cc2c(-c3cccc(F)c3)ccnc2O1 (stereo not given),-4,12*,x,x,x,-12,-6,-5
COc1cc(CN2C[C@@H](CO)O[C@@H](n3cnc4c(NCC(C)C)ncnc43)C2)cc(OC)c1OC,10,-3,x,x,x,0,x,x
